{"source": "PubChem BioAssay AID720706", "about": "(Broad Institute, 2013)", "note": "The campaign covered roughly 350,000 compounds. About 5,500 (1.6%) were called active.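 The calls were made as follows: active = significant combined selectivity score with lowered wild-type GFP, culture density cut under 30%, mutant RFP and density less affected; inactive = any of these conditions unmet.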 The entries come from a sample that favours actives as a whole.", "data": [{"test": "reduced GFP signal of wild-type E. coli, primary screen, bacterial rRNA inhibitor project, GFP/RFP fluorescence, OD600, single point (AID 720706)", "settings": "E. coli WT GFP vs humanized-ribosome RFP mutants, 24 h; GFP signal change (wild-type ribosome): stronger effect = lower value, DMSO median 0, no signal -100; OD600 change: measured here: OD600 growth, DMSO median 0, no signal -100; RFP signal change: measured here: RFP humanized mutant strains, DMSO median 0, no signal -100, concentration not given here", "units": {"OD600 change": "%", "RFP signal change": "%"}, "values": [{"smiles": "COc1cccc(NC(=O)COc2cccnc2[N+](=O)[O-])c1", "GFP signal change (wild-type ribosome)": "2.25% (inactive)", "OD600 change": 2.69, "RFP signal change": -3.22}, {"smiles": "COc1ccc(S(=O)(=O)N(C)C[C@@H]2Oc3ccc(NC(=O)CCC(F)(F)F)cc3C(=O)N([C@@H](C)CO)C[C@@H]2C)cc1", "GFP signal change (wild-type ribosome)": "2.48% (inactive)", "OD600 change": 3.34, "RFP signal change": -0.798}, {"smiles": "Cc1noc(C)c1S(=O)(=O)N(C)C[C@@H]1OCCCC[C@H](C)Oc2ccc(NC(=O)CCC(F)(F)F)cc2C(=O)N([C@H](C)CO)C[C@H]1C", "GFP signal change (wild-type ribosome)": "-0.425% (inactive)", "OD600 change": 1.3, "RFP signal change": 2.1}, {"smiles": "O=C(NCCc1csc(-c2ccccc2)n1)c1ccccc1F", "GFP signal change (wild-type ribosome)": "-24.5% (active)", "OD600 change": -9.12, "RFP signal change": 10.4}, {"smiles": "C[C@H](CO)N1C[C@H](C)[C@H](CN(C)CC2CC2)OCCCC[C@H](C)Oc2ccc(NS(=O)(=O)c3cccs3)cc2C1=O", "GFP signal change (wild-type ribosome)": "-0.767% (inactive)", "OD600 change": -2.73, "RFP signal change": -0.839}, {"smiles": "CS(=O)(=O)N1CC2(C1)[C@H](c1ccccc1)[C@@H](CO)N2C(=O)c1ccccc1", "GFP signal change (wild-type ribosome)": "-2.24% (inactive)", "OD600 change": 8.82, "RFP signal change": -1.96}, {"smiles": "CC(=O)N1C[C@@H]2C(c3ccccc3)[C@@H](C1)N2C(=O)NC(C)C", "note": "(stereo partly drawn)", "GFP signal change (wild-type ribosome)": "1.98% (inactive)", "OD600 change": 3.76, "RFP signal change": -1.21}, {"smiles": "CN(C)CCCNC(=O)C[C@H]1C=C[C@@H](NC(=O)Cc2cccnc2)[C@H](CO)O1", "GFP signal change (wild-type ribosome)": "-1.21% (inactive)", "OD600 change": 6.35, "RFP signal change": -1.98}, {"smiles": "CC(C)NC(=O)NCC[C@H]1CC[C@@H](NS(=O)(=O)c2ccc(Oc3ccccc3)cc2)[C@@H](CO)O1", "GFP signal change (wild-type ribosome)": "-0.321% (inactive)", "OD600 change": -25.1, "RFP signal change": -2}, {"smiles": "O=C(c1cccs1)N1CCC(c2nc3ccccc3s2)CC1", "GFP signal change (wild-type ribosome)": "-27.6% (inactive)", "OD600 change": -25.9, "RFP signal change": 9.84}, {"smiles": "O=S1(=O)CC(N2CCN(Cc3ccccc3F)CC2)CN1Cc1cn(Cc2ccccc2)nn1", "note": "(stereo not drawn)", "GFP signal change (wild-type ribosome)": "15% (inactive)", "OD600 change": 11.5, "RFP signal change": 0.47}, {"smiles": "CCN(CC)C(=O)C(=O)c1cn(CC(=O)NCc2ccc3c(c2)OCO3)c2ccccc12", "GFP signal change (wild-type ribosome)": "10.3% (inactive)", "OD600 change": -1.1, "RFP signal change": 3.71}, {"smiles": "Cc1ccc(S(=O)(=O)N2CC(O)C[C@H]2C(=O)OCC(=O)Nc2ccc(N3CCOCC3)cc2)cc1C", "note": "(stereo partly drawn)", "GFP signal change (wild-type ribosome)": "4.3% (inactive)", "OD600 change": 7.03, "RFP signal change": 2.94}, {"smiles": "COc1ccc(C2/C(=C(/O)c3ccccc3)C(=O)C(=O)N2C)c(OC)c1", "note": "(stereo not drawn)", "GFP signal change (wild-type ribosome)": "-2.38% (inactive)", "OD600 change": 2.38, "RFP signal change": -3.31}, {"smiles": "Cc1cccc(C)c1N1C(=O)CN(Cc2ccccc2)C1=S", "GFP signal change (wild-type ribosome)": "-22.1% (active)", "OD600 change": -16.8, "RFP signal change": -3.28}, {"smiles": "C=CCC1(C#N)C(=S)NC(C)=C(C(=O)OCC)C1c1ccccc1", "note": "(stereo not drawn)", "GFP signal change (wild-type ribosome)": "-26.3% (active)", "OD600 change": -19.2, "RFP signal change": -3.7}, {"smiles": "O=C(NC(=S)Nc1ncccn1)c1ccccc1Br", "GFP signal change (wild-type ribosome)": "-2.07% (inactive)", "OD600 change": 4.96, "RFP signal change": -3.8}, {"smiles": "COc1ccc(Br)cc1/C=N/Nc1ccc(S(=O)(=O)Nc2ccccc2C(=O)O)cc1[N+](=O)[O-]", "GFP signal change (wild-type ribosome)": "-24.6% (active)", "OD600 change": 15.1, "RFP signal change": -1.87}, {"smiles": "COc1ccc(-c2ccc3c(c2)C2CC3CCN2CCC#N)cc1", "note": "(stereo not drawn)", "GFP signal change (wild-type ribosome)": "-28.2% (active)", "OD600 change": -19.1, "RFP signal change": -3.22}, {"smiles": "Cc1ccc(-c2csc(NC(=O)C3=COCCO3)n2)cc1C", "GFP signal change (wild-type ribosome)": "-32% (inactive)", "OD600 change": -55.4, "RFP signal change": 17.9}, {"smiles": "O=C(COC(=O)c1ccc(Br)o1)NC12CC3CC(CC(C3)C1)C2", "GFP signal change (wild-type ribosome)": "-10.7% (inactive)", "OD600 change": -7.12, "RFP signal change": 2.74}, {"smiles": "O=C(N/N=C/c1ccco1)c1ccc(NC(=O)C2CC2)cc1", "GFP signal change (wild-type ribosome)": "33.5% (inactive)", "OD600 change": 14.7, "RFP signal change": 3.89}, {"smiles": "CS(=O)(=O)N1CCCCN2[C@H](CO)[C@H](c3ccc(-c4cccc(C#N)c4)cc3)[C@H]2C1", "GFP signal change (wild-type ribosome)": "-2.77% (inactive)", "OD600 change": 2.86, "RFP signal change": 1.13}, {"smiles": "CC1CN(C(=S)Nc2ccc(Br)cc2Cl)CC(C)O1", "note": "(stereo not drawn)", "GFP signal change (wild-type ribosome)": "0.789% (inactive)", "OD600 change": 0.865, "RFP signal change": -2.8}, {"smiles": "O=C(NCc1ccccc1)c1cccc(NC(=O)C2CCCCC2)c1", "GFP signal change (wild-type ribosome)": "-29.5% (active)", "OD600 change": -22.2, "RFP signal change": -7.71}, {"smiles": "C[C@@H]1CN([C@H](C)CO)C(=O)c2cc(-c3cccc(F)c3)cnc2O[C@@H]1CN(C)C", "GFP signal change (wild-type ribosome)": "2.27% (inactive)", "OD600 change": 6.45, "RFP signal change": -2.92}, {"smiles": "O=C(CCc1ccc(O)cc1)NN=Cc1cc(Br)ccc1O", "GFP signal change (wild-type ribosome)": "-37.7% (inactive)", "OD600 change": -33.3, "RFP signal change": -8.11}, {"smiles": "COc1ccc(C#Cc2cnc3c(c2)C(=O)N([C@H](C)CO)C[C@H](C)[C@H](CN(C)S(=O)(=O)c2ccc(F)cc2)O3)cc1OC", "GFP signal change (wild-type ribosome)": "-1.5% (inactive)", "OD600 change": 6.11, "RFP signal change": 0.148}, {"smiles": "Cc1noc(C)c1NC(=O)N(C)C[C@@H]1Oc2ccc(NC(=O)CCN3CCOCC3)cc2CC(=O)N([C@H](C)CO)C[C@@H]1C", "GFP signal change (wild-type ribosome)": "-0.675% (inactive)", "OD600 change": 4.65, "RFP signal change": -1.87}, {"smiles": "COc1ccccc1C1/C(=C(/O)c2ccc(C)cc2)C(=O)C(=O)N1Cc1ccco1", "note": "(stereo not drawn)", "GFP signal change (wild-type ribosome)": "6.88% (inactive)", "OD600 change": 7.9, "RFP signal change": 1.73}, {"smiles": "CN(C)C(=O)c1ccc(-c2ccccc2[C@H]2[C@@H](CO)N(C(=O)C3CCCCC3)[C@H]2C#N)cc1", "GFP signal change (wild-type ribosome)": "-3.32% (inactive)", "OD600 change": 0.601, "RFP signal change": -4.88}, {"smiles": "COc1cccc(NS(=O)(=O)c2ccc(-c3coc(C)n3)cc2)c1", "GFP signal change (wild-type ribosome)": "-28.4% (active)", "OD600 change": -10.5, "RFP signal change": 9.54}, {"smiles": "COc1ccc(-n2cc(CNC3CCOCC3)c(-c3cccc(F)c3)n2)cc1", "GFP signal change (wild-type ribosome)": "-30.4% (active)", "OD600 change": -24.4, "RFP signal change": -1.67}, {"smiles": "Cc1ccc2cc(/C=N/Nc3ccc(C(=O)O)cc3)c(Cl)nc2c1", "GFP signal change (wild-type ribosome)": "8.25% (inactive)", "OD600 change": -7.45, "RFP signal change": 2.99}, {"smiles": "CN1c2ccc(-c3ccccc3F)cc2[C@@H]2[C@@H](CCN2C(=O)CN2CCOCC2)[C@H]1CO", "GFP signal change (wild-type ribosome)": "-2.46% (inactive)", "OD600 change": -0.94, "RFP signal change": -0.302}, {"smiles": "Cc1cccc(-c2ccc([C@H]3[C@H](CO)N4CCCCN(S(=O)(=O)c5cn(C)cn5)C[C@@H]34)cc2)c1", "GFP signal change (wild-type ribosome)": "2.02% (inactive)", "OD600 change": 3.81, "RFP signal change": 1.54}, {"smiles": "COCC(=O)Nc1ccc2c(c1)C(=O)N(C)[C@H]1CC[C@@H](CC(=O)NCc3cccc(F)c3)O[C@H]1CO2", "GFP signal change (wild-type ribosome)": "3.46% (inactive)", "OD600 change": 6.34, "RFP signal change": 1.53}, {"smiles": "CC[C@H](NC(=O)[C@H](Cc1ccccc1)NC(=O)[C@H]1O[C@@H](n2cnc3c(=O)[nH]c(N)nc32)[C@H](O)[C@@H]1O)c1ccccc1", "GFP signal change (wild-type ribosome)": "13.7% (inactive)", "OD600 change": 14.1, "RFP signal change": 2.61}, {"smiles": "Cc1ccc(S(=O)(=O)NC(C)C(=O)NCc2ccc(Cl)cc2)cc1", "note": "(stereo not drawn)", "GFP signal change (wild-type ribosome)": "-22.7% (active)", "OD600 change": -10.8, "RFP signal change": -4.03}, {"smiles": "COc1cccc(C(NC(C)=O)c2nc(-c3cnc4ccccc4c3)cs2)c1", "note": "(stereo not drawn)", "GFP signal change (wild-type ribosome)": "1.07% (inactive)", "OD600 change": 7.87, "RFP signal change": -4.72}, {"smiles": "OC[C@@H]1CN(Cc2ccc(-c3ccccc3)cc2)C[C@H](n2cnc3c(NC4CCCC4)ncnc32)O1", "GFP signal change (wild-type ribosome)": "-21.9% (active)", "OD600 change": -14.8, "RFP signal change": -2.32}]}]}
